Laboratory results as given in PubChem BioAssay (NCATS).
Results filed as inconclusive are left out. Entries that show only a call come without a potency. A number with no mark means an inactive call. Calls of active or inactive are those of the source. Calls come from the whole dose curve; as a rule, active = well fitted inhibition curve with a large enough effect; inconclusive = small, poorly fitted or top-dose-only effect; inactive = no such curve, though single readings can be large or run the other way.

Each compound was assayed against Rap guanine nucleotide exchange factor 3 (Homo sapiens) (UniProt O95398) (assay: Counterscreen qHTS for antagonist of cAMP-regulated guanine nucleotide exchange factor 3 (EPAC1) (AID 1645888)). Settings: Rap1B-BODIPY-GDP nucleotide exchange, fluorescence; series mostly up to 154 µM.
From the text: Assay Provider (PI): Xiaodong Cheng Ph.D. The University of Texas Medical Branch, […], TX MLPCN Grant: NS066510 In multi-cellular eukaryotic organisms, the effects of cAMP are transduced by two ubiquitously-expressed intracellular cAMP receptors, the classic protein kinase A/cAMP-dependent protein kinase (PKA/cAPK) and the more recently discovered exchange protein directly activated by cAMP/cAMP-regulated guanine nucleotide exchange factor (EPAC/cAMP-GEF). Both PKA and EPAC are ubiquitously expressed in all tissues, and an increase in intracellular cAMP levels will lead to the activation of both PKA and EPAC. Therefore, careful dissections of the individual role and relative contribution of EPAC and PKA within the overall cAMP signaling in various model systems are critical for further elucidating the mechanism of cAMP signaling. To date no EPAC-specific antagonists and agonist, as well as isoform-specific agonists have been reported, and developing EPAC-specific pharmacological probes to determine the physiological functions that EPAC play in the overall cAMP-mediated signaling remains a major challenge within the research field. Furthermore, identified regulators of EPAC may lead to new mechanism-based therapeutic strategies specifically targeting the EPAC / cAMP-signaling components as EPAC has been implicated to play important roles in major human pathological conditions such as diabetes, heart disease, and cancer. This qHTS will be used to screen the Molecular Libraries Small Molecule Repository (MLSMR) as a concentration-titration series using the NCGC unique quantitative screening (qHTS) platform to find activators for EPAC1. In addition, this assay will also be used as a counterscreen for the EPAC2 qHTS. This fluorescent based assay is developed and validated for EPAC1 that measures exchange using EPAC effector Rap1 complex with BODIPY-GDP, a GDP analog with a tethered fluorophores. Activators are identified by monitoring the change in fluorescence signal as the exchanged free BODIPY-GDP has a reduced fluorescence compared to Rap1-bound BODIPY-GDP. Increase in signal (activation) is the desired outcome for the EPAC1 agonist while no activity in this assay is desired for the EPAC2 agonist counterscreen. Reference: [1] de Rooij, J., Zwartkruis, F. J., Verheijen, M. H., Cool, R. H., Nijman, S. M., Wittinghofer, A., and Bos, J.L. (1998) Nature 396, 474-477. Kawasaki, H., Springett, G. M., Mochizuki, N., Toki, S., Nakaya, M., Matsuda, M., Housman, D. E., and Graybiel, A. M. (1998) Science 282, 2275-2279.
EPAC1 Counterscreen PROTOCOL TABLE SEQUENCE No. (e.g., 1, 2, 3, etc.); […] (e.g., Cells, Incubation, Reagent, etc.); VALUE and DESCRIPTION. 1. Reagent. 3 uL. [1x] 250 nM Rap1B-BODIPY-GDP, and 50 uM GDP. 2a. Compound. 23 nL. Control 6,572 uM cAMP (working concentration). 2b, 2c. Compound. 23 nL. Control activator and inhibitor; 234 - 30,000 uM cAMP and 16.4 - 10,000 uM. 2d. Compound. 46 nL. MLSMR follow-up library; 0.64 - 10,000 uM. 3. Time. 15 sec, 1000rpm. Centrifuge. 4. Time. 5 min. Incubation at room temperature. 5. Detector. Fluorescence. (Read 1), Ex/Em = 480 nm / 540 nm. 6. Time. 30 min. Incubation at room temperature. 7. Detector. Fluorescence. (Read 2), Ex/Em = 480 nm/ 540 nm. 8. Reagent. 1uL. Dispense either [4x] 10 uM cAMP or buffer. 9. Time. 15 sec, 1000 rpm. Centrifuge. 10. Time. 5 min. Incubation at room temperature. 11. Detector. Fluorescence. (Read 3), Ex/Em = 480 nm / 540 nm. 12. Time. 30 min. Incubation at room temperature. 13. Detector. Fluorescence. (Read 4), Ex/Em = 480 nm / 540 nm. NOTES (numbers refer to Sequence numbers above; values are from representative experiments) 1. Medium-binding black solid-bottom Greiner plates (789176-F). Dispense 3 uL of [1x] 250 nM Rap1B-BODIPY-GDP, and 50 uM GDP into columns 1 to 48. 2a. Control compound cAMP (6,572 uM, column 3, rows 1 to 32) single pin-transferred for a [final] of 50 uM. 2b. […]

Rap guanine nucleotide exchange factor 3 (Homo sapiens), sequence (O95398 whole entry, looked up): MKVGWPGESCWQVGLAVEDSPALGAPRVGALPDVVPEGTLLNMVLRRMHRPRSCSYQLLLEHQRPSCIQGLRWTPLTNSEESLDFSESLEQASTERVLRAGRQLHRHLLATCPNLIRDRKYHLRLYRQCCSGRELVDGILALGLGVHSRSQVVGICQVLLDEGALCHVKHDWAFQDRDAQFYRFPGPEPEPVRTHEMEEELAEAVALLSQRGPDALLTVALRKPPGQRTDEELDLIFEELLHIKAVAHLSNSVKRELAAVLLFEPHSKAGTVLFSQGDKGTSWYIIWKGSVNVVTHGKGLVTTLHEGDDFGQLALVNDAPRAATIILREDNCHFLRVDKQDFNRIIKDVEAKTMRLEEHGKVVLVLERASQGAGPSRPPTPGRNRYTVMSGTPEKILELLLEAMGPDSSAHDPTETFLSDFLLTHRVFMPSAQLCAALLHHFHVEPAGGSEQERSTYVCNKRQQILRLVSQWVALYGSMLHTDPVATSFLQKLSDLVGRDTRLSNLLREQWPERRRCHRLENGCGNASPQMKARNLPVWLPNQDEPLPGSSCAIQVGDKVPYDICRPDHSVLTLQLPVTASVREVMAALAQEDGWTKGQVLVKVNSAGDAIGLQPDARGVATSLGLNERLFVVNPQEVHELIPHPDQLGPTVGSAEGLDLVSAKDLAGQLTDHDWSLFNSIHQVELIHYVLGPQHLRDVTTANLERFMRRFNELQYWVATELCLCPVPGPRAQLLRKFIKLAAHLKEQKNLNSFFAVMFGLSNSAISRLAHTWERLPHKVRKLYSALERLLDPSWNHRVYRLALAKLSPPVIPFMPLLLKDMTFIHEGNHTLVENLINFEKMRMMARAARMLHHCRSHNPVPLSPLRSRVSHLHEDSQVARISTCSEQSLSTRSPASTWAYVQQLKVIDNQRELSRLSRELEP

SMILES | Potency | activity change, negative = inhibition
COc1cc(Nc2cc(C)nc3ncnn23)cc(OC)c1 | inactive | –
O=C(N/N=C/c1cn(-c2ccccc2)nc1-c1cccnc1)c1ccccc1 | – | -17.7% [at 30.8 µM]
O=S(=O)(NCc1ccco1)c1ccc(Cl)cc1Cl | – | -9.1% [at 30.8 µM]
CCOC(=O)c1cc2c(=O)n3ccccc3nc2n(Cc2ccco2)c1=NC(=O)c1ccc(Br)cc1 | inactive | –
CC(OC(=O)c1nn(C)c(=O)c2ccccc12)C(=O)NC1CCCCC1C (stereo not given) | inactive | –
COc1ccc(S(=O)(=O)CC(=O)c2cc3cc(Br)ccc3oc2=O)cc1 | – | -4.76% [at 30.8 µM]
COc1cc2c(cc1OC)-c1cc(NCc3ccccn3)nc(=O)n1CC2 | inactive | –
COc1ccc2c(c1)C1=NN(/C(C)=C/C(C)=O)C(c3cccc(F)c3)C1CC2 (stereo not given) | – | -17.2% [at 30.8 µM]
Cc1ccc(S(=O)(=O)NC(=O)Cn2nnc(-c3ccccc3)c2COc2ccc3ccccc3c2)cc1 | inactive | –
COCCN(CCOC)Cc1cc(=O)oc2cc(C)c(C)cc12 | – | -13% [at 30.8 µM]
O=C(CSc1nc2c([nH]c3ccccc32)c(=O)n1-c1ccccc1F)Nc1cccc(Cl)c1 | inactive | –
Cc1cc(C)n2[nH]c(=O)c(N=Nc3ccc(S(N)(=O)=O)cc3)c2n1 | inactive | –
O=c1[nH]c([N+](=O)[O-])nn1C(c1ccccc1)c1ccccc1 | inactive | –
NS(=O)(=O)c1cc(C(=O)NC2CCSc3ccccc32)ccc1Cl (stereo not given) | inactive | –
CCc1ccc(OCCCSc2nc(-c3ccc(C(C)(C)C)cc3)nc3cc(=O)[nH]n23)cc1 | inactive | –
O=C(O)c1ccc(N/N=C/c2c(F)cccc2Cl)cc1 | – | -2.2% [at 30.8 µM]
COc1ccc(Cl)cc1N(C)C(=O)Cc1noc2ccc(C)cc12 | inactive | –
NS(=O)(=O)c1ccc(NC(=O)Cc2c(F)cccc2Cl)cc1 | inactive | –
COc1cccc(OC)c1C(=O)Nc1ccccc1Sc1ccccc1 | inactive | –
CCOc1ccc(-n2c(=O)[nH]cc(C(=O)Nc3ccc(OC)c(OC)c3)c2=O)cc1 | inactive | –

SMILES | Potency | activity change, negative = inhibition
CCS(=O)(=O)N1CCCC(C(=O)NCCCN(C)Cc2ccccc2)C1 (stereo not given) | inactive | –
CC(=O)N1CCc2cc(CNC(=O)c3ccccc3Br)ccc21 | inactive | –
CC1(c2ccccc2)CC(C)(C)N2C(=O)Cc3cccc1c32 (stereo not given) | inactive | –
Cc1ncc(CO)c(/C=N/NC(=O)c2cc(Br)ccc2O)c1O | – | -9.07% [at 30.8 µM]
COc1cccc(C(c2nnnn2-c2c(C)cccc2C)N2CCN(C/C=C/c3ccccc3)CC2)c1OC (stereo not given) | inactive | –
CCCc1cc(C(=O)Nc2ccccc2SC)no1 | inactive | –
O=c1oc2ccccc2nc1/C=C(O)/C=C\c1ccccc1 | – | -9.13% [at 30.8 µM]
Oc1cccc(C(Nc2ccccn2)c2ccc3cccnc3c2O)c1Cl (stereo not given) | inactive | –
COc1cc(O)cc(O)c1C(=O)/C=C/c1ccccc1 | inactive | –
CCOc1ccc(N2C(=O)Nc3ccccc3C2(O)C(=O)NCc2ccc(C)cc2)cc1 (stereo not given) | – | -5.47% [at 30.8 µM]
O=C(Nc1ccccc1N1CCOCC1)c1cccc2c(Br)cccc12 | inactive | –
COc1cc(/C=C2\SC(=S)N(NS(=O)(=O)c3ccc(C)cc3)C2=O)cc(OC)c1OC | inactive | –
COc1ccc(S(=O)(=O)N2CCCCCC2)cc1C(=O)N1CCCC(C(F)(F)F)C1 (stereo not given) | – | -17.4% [at 30.8 µM]
O=[N+]([O-])c1cc(Cl)ccc1NCCc1ccccn1 | – | -15.1% [at 30.8 µM]
Cc1c(C(=O)N2c3ccccc3CC2C)oc2ccccc12 (stereo not given) | inactive | –
CCc1nnc(NS(=O)(=O)c2ccc(NC(=S)NC(=O)/C=C/c3ccccc3)cc2)s1 | inactive | –
Cc1cccc(CN2[C@@H](CC(C)C)COCCS2(=O)=O)c1 | inactive | –
COc1ccc(C/C(C)=N/NC(=O)c2cccnc2)cc1 | – | -16% [at 30.8 µM]
NNc1nc2c(Cl)c(Cl)ccc2s1 | – | 3.53% [at 30.8 µM]
CN1CCC/C1=C/C=C1\SC(=S)NC1=O | inactive | –
